Drawing on PubChem BioAssay (NCI), this text covers growth for 15 compounds.

Compounds without any hit were thinned out: in the full panel of roughly 83,000, 20% have a hit.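 Percent growth is the endpoint: 0 to 100 indicates growth inhibition (40 means 60% inhibition), 0 means no net growth, and negative values indicate cell death.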 Values without a mark were called inactive. The source made the active and inactive calls. How the source made its calls: active means growth percent below 10; inactive means the rest.

This test has as its system HL-60(TB) leukemia. The test is described as follows: NCI-60 one-dose screen, 48 h (100 = growth as untreated, 0 = no growth, -100 = all killed). The note with it: 10 µM unless noted.
`C#Cc1cccc(Nc2ncnc3ccc(-c4cnc(Cl)c(NS(C)(=O)=O)c4)cc23)c1`: the growth is -5.77% (active). For the compound `CC(C)(O)C(=O)O`, the growth is 103%. Turning to `NC(=O)C(=O)c1ccccc1NC=O`, the growth is 101%. Regarding `COC(=O)CC[C@@H]1O[C@@H](c2ccc(F)cc2)[C@@H](O)[C@H]1O`, the growth is 113%. The figure for `COc1ccc(-c2cc(-c3cc(OC)c(OC)c(OC)c3)c(C#N)c(=O)n2CCCCCC(=O)NO)cc1` is 103%. `COc1cccc2c1C(=O)c1c(O)c3c(c(O)c1C2=O)C[C@@](O)(/C(C)=N/NC(=O)c1ccc(Cl)cc1)C[C@@H]3OC1CC(N)C(O)C(C)O1` (stereo not given in full): the growth is -53.4% (active). As to `c1ccc(CCSc2ncnc3nc[nH]c23)cc1`, the growth is 74.7%. Turning to `Cc1nc([C@H]2CC[C@H]3[C@@H]4CCC5=CC(=O)CC[C@]5(C)[C@H]4CC[C@]23C)cs1`, the growth is 4.93% (active).

Turning to `c1cc2nc(-c3cn[nH]c3)c3c(c2cc1-c1cn[nH]c1)C1CCC3C1` (stereo not given), the growth was 84.3%.

As for `C#CCOCC1CN(C)C(=O)O1` (stereo not given), the growth is 89.4%. Consider `O=C(/C=C/c1cc2ccccc2[nH]c1=O)c1ccc2c(c1)OCO2`, for which the growth was 79%. On to `CN1CCc2c(sc3nc4n(-c5ccc(Cl)cc5)c(=O)[nH]n4c(=O)c23)C1`, for which the growth was 89.3%. As to `COc1ccc(C(=O)/C=C/c2cn(Cc3ccc(Cl)cc3)c3ccccc23)cc1`, the growth was 47.2%. In the case of `N#Cc1c(N)nc(-c2cc(F)cc(C(F)(F)F)c2)nc1-c1ccccc1F` it was 92.8%; in that of `CO[C@H]1/C=C/C=C/C=C/C[C@H](OC(=O)[C@@H](C)NC(=O)C2CCCCC2)[C@H](C)[C@@H](O)/C(C)=C\CCC2=CC(=O)C=C(NC(=O)C1)C2=O`, -26.6% (active).
